Eight molecules from PubChem BioAssay (NCI) can be followed below.

About 83,000 compounds went through this panel and 20% of them were active in at least one assay; those are over-represented in the sample as a whole.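 Activity criterion: percent growth below 10, measured after cells in 96-well plates were exposed to a single compound concentration for 48 hours.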 A number with no mark means an inactive call. Active and inactive are the calls of the source.

Test in all cases: NCI-60 one-dose screen, 48 h (100 = growth as untreated, 0 = no growth, -100 = all killed)
What all share (conditions): 10 µM unless noted

The test system of test [1] is SR leukemia.
For test [2], the system named is RPMI-8226 leukemia.
In test [3] the test system is OVCAR-8 ovarian.
Test [4] concerns OVCAR-5 ovarian.
Test [5] concerns OVCAR-4 ovarian.
Test [6] deals with SK-OV-3 ovarian.
Test [7] deals with IGROV1 ovarian.
In test [8] the test system is OVCAR-3 ovarian.
Test [9] concerns HS 578T breast.
In test [10] the test system is NCI/ADR-RES ovarian.
Test [11] deals with T-47D breast.
The test system of test [12] is BT-549 breast.
The subject of test [13] is MDA-MB-435 melanoma.
The test system of test [14] is SW-620 colon.
The test system of test [15] is MCF7 breast.
Test [16] has as its system HCT-116 colon.
For test [17], the system named is HCC-2998 colon.
The subject of test [18] is KM12 colon.

For `CC(C)CCc1nc2ccc(NCc3ccc(OCCN4CCC(C)CC4)cc3)cc2[nH]1`, the growth in [1] is 14.2%; in test [2] it was 68.6%; in test [3] it was 96.6%; in test [4], 95%; in test [5], 80.6%; in test [6], 102%. Moreover, the growth in test [7] is 79.3%; in test [8], 71.9%; in [9] it was 84.3%; in test [10] it was 97%; in test [11], 97%; in [12] it was 77.1%. For the same molecule, the growth in test [13] was 89.2%; in test [14], 89.3%; in test [15], 62.3%; in test [16], 65.1%; in test [17] it was 42.7%; in [18], 87.6%.

With `Cc1cccc(C)c1NC(=O)Nc1ccccc1`, the growth in test [1] was 68.6%; in test [2], 96.1%; in test [3] it was 85.1%; in [4], 72.2%; in test [5] it was 76.6%; in test [6], 102%. Besides, the growth in test [7] is 71%; in test [8], 115%; in test [9], 128%; in [10] it was 97.1%; in test [11] it was 109%; in test [12], 116%. The growth in test [13] is 105%; in test [14], 54.1%; in test [15] it was 53.4%; in [16] it was 61.9%; in test [17], 99.6%; in test [18] it was 102%.

In the case of `COc1ccc(-c2cc(-c3ccc(Nc4nc(Nc5ccc(Cl)cc5)nc(Nc5ccc(Cl)cc5)n4)cc3)no2)cc1`, the growth in test [1] was 2.43% (active); in test [2] it was 12.5%; in test [3] it was 85.7%; in test [4], 86%; in [5] it was 77.4%; in test [6], 127%. Moreover, the growth in test [7] was 63.8%; in [8], 71.1%; in test [9] it was 90.2%; in test [10], 81.8%; in [11], 70.7%; in test [12] it was 89.8%. Further, the growth was 71.3% in [13]; 88.7% in [14]; 60.6% in test [15]; 53.3% in test [16]; 11.4% in [17]; 82% in [18].

Turning to `Brc1ccc(-c2nn(-c3ccccc3)cc2-c2nn[nH]n2)s1`, the growth was 87.4% in test [1]; 89.5% in test [2]; 96.3% in test [3]; 108% in [4]; 92.7% in test [5]; 98.2% in test [6]. Also, the growth in test [7] is 102%; in test [8], 96.5%; in [9], 89.9%; in test [10] it was 103%; in [11], 89.6%; in [12] it was 93.2%. Further, the growth is 103% in test [13]; 97.1% in [14]; 86.7% in [15]; 88.5% in test [16]; 97.6% in [17]; 99.7% in [18].

Consider `COc1cc(C(=O)c2c(-c3ccccc3)oc3ccccc23)cc(OC)c1O`, for which the growth in [1] is 13.7%; in test [2] it was 24.7%; in test [3], 34.6%; in test [4] it was 99.8%; in [5], 56.3%; in test [6], 51.2%. Also, the growth in test [7] is 41.1%; in test [8], 2.25% (active); in test [9] it was -3.45% (active); in [10], 21.8%; in [11], 28.7%; in test [12], 47.4%. In addition, the growth was -30.9% (active) in test [13]; 14.6% in test [14]; 21.8% in test [15]; 30.7% in [16]; 78.4% in test [17]; 27.7% in test [18].

For the molecule `C(CCCSC1=NCCN1)CCSC1=NCCN1`, the growth is 95.9% in [1]; 107% in [2]; 98.4% in test [3]; 89.8% in test [4]; 98.2% in test [5]; 112% in test [6]. In addition, the growth is 101% in test [7]; 107% in [8]; 104% in [9]; 94.4% in [10]; 101% in test [11]; 112% in [12]. The growth in test [13] was 103%; in [14] it was 98.2%; in [15], 97.5%; in test [16], 90.7%; in test [17], 103%; in test [18], 113%.

For the molecule `O=C1/C(=C/c2cccc(Br)c2)COc2ccc(O)c(O)c21`, the growth in test [1] was 13.6%; in test [2], -12.7% (active); in test [3], 3.75% (active); in [4] it was -31.5% (active); in test [5], 0.231% (active); in test [6], 62.9%. Moreover, the growth was -44.1% (active) in test [7]; -78% (active) in test [8]; 13.5% in test [9]; 7.25% (active) in [10]; -14.3% (active) in [11]; -19.2% (active) in test [12]. Also, the growth in test [13] is -34.7% (active); in test [14], -25.1% (active); in test [15] it was 6.49% (active); in test [16] it was -51% (active); in [17], -58.8% (active); in test [18] it was -60.9% (active).

Take `Cc1ccc(Nc2cc(N)nc(N)n2)cc1`: the growth in test [1] was 105%; in test [2] it was 93.5%; in test [3], 103%; in [4], 107%; in [5], 96.9%; in test [6], 98.1%. Also, the growth in [7] was 92.4%; in [8], 99.6%; in test [9], 100%; in test [10] it was 95%; in [11], 98.9%; in test [12], 113%. Also, the growth was 106% in [13]; 102% in [14]; 86.5% in test [15]; 104% in test [16]; 96% in test [17]; 95.5% in test [18].
